Six1-Eya2 inh: inhibitors of human Six1/Eya2 interaction; Q15475+O00167; AlphaScreen GST-Six1/His-Eya2 binding, biochemical; active compounds read low; activity change, % (test concentration not listed); 0.56% of 360,000 active; in the data active means activity change below about -65%; inconclusive means mostly about -30% to -63%
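Homogeneous AlphaScreen proximity assay pairing GST-Six1 with His-tagged Eya2 (added as 5X mix: 250 nM and 500 nM) in 50 mM Tris pH 8.0, 300 mM NaCl, 1 mM TCEP. Glutathione donor and nickel acceptor beads; 1 h, 37 °C, dark.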
Eya2 inh: inhibitors of human Eya2 phosphatase activity | AID 488837 | O00167 | Potency, µM (series often up to 76.9 µM), for inactives: top-dose activity, negative = inhibition, usual class: inhibitors | 0.006% of 330,000 active | recombinant Eya2, OMFP fluorescence dephosphorylation (OMFP is methylfluorescein phosphate); further: potency means the concentration at half of the fitted maximal effect
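Eya2 protein (added as 0.2 uM solution) was preincubated with compound for 10 min at ambient temperature in 50 mM HEPES pH 7.5, 50 mM NaCl, 5 uM MgCl2, 0.05% BSA, 1 mM DTT. OMFP (added at 50 uM) then reacted 10 min; fluorescence read at 485/525 nm.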
GALK inhibitor: galactokinase (human) inhibition. P51570. Purified GALK, Kinase-Glo residual ATP luminescence. Potency, µM (highest dose often 57.5 µM), without a hit: at the top dose activity change, negative = inhibition, hits mostly inhibitors. 0.007% of 270,000 active. AID 1868; further: potency means the concentration at half of the fitted maximal effect
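Kinase-Glo Plus luminescence measured ATP left after a 1 h room-temperature reaction. The reaction used 5 nM GALK, 100 uM galactose and 35 uM ATP at pH 8.0 (20 mM HEPES, 5 mM MgCl2, 60 mM NaCl, 1 mM DTT, 0.01% BSA).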
rTrxR1 inhibitor: blocks rat thioredoxin reductase 1 | O89049 | recombinant rTrxR1, NADPH fluorescence consumption, selenite substrate | Potency, µM (series often up to 114 µM), without a hit: at the highest dose activity change, negative = inhibition, usual class: inhibitors | 1% of 390,000 active | AID 588453; further: potency means the concentration at half of the fitted maximal effect; nearly all actives have a fitted effect of over 65% in size
Target sequence (O89049 whole entry, looked up): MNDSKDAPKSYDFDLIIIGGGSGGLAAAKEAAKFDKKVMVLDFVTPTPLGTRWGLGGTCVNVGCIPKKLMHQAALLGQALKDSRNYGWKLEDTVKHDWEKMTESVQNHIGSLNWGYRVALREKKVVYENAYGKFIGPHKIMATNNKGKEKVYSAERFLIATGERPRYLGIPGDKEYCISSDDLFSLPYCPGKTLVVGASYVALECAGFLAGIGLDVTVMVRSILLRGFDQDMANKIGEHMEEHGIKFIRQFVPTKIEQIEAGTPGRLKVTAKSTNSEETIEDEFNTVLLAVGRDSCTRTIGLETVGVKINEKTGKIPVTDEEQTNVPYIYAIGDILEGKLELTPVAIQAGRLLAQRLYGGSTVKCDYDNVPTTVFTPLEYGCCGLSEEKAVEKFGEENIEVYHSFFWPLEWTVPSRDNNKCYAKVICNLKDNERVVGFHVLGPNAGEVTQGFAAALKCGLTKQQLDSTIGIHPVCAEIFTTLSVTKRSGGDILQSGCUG
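Rat TrxR1 (90 nM in the dispensed reagent) was pre-reduced with 400 uM NADPH for 5 min at room temperature, then incubated with compound for 15 min. After 400 uM selenite was added, NADPH fluorescence (Ex 340/Em 450 nm) was followed for 8 min.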
CtBP-E1A inh: blocks the CtBP interaction with E1A; AlphaScreen GST-E1A/His-CtBP binding, 1536-well; active compounds read low; activity change, % (no concentration beside the values); 0.49% of 340,000 active; in the data active means activity change below about -65%; inconclusive means mostly about -30% to -63%
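Protein mix (5X: 125 nM each GST-E1A, His-CtBP) was incubated with pinned compound 2 h at 37 deg C in dark, in 50 mM Tris pH 8.0 buffer with 300 mM NaCl. Glutathione donor and nickel acceptor beads followed; AlphaScreen signal read after 1 h.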
TrxR1 substrate: is turned over as a substrate by rat TrxR1; O89049; purified TrxR1 substrate turnover, NADPH consumption readout; 0.01% of 390,000 active; Potency, µM (doses to about 114 µM), without a hit: at the highest dose activity change, negative = substrate turnover; AID 588456; further: potency means the concentration at half of the fitted maximal effect; nearly all actives have a fitted effect of over 50% in size
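Rat TrxR1, dispensed at 90 nM, was prereduced with 400 uM NADPH (final) for 5 min at ~22 deg C, then incubated with compound 15 min before 400 uM selenite. A first-read NADPH fluorescence drop versus no-compound background flagged substrates.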
Numbers without * were called inactive; ? = inconclusive; nt = no result shown; [ ] = another dose, or the depositor's remark. Most compounds without a hit are left out; they make up all but 1.5% or so of the library. Unless noted, the call rests on the fitted dose curve; in most records, active means well fitted curve in the direction sought with a large enough effect; inconclusive means small, poorly fitted or top-dose-only effect, or another doubt; inactive means no such curve, though single readings can be large; an effect the other way counts as inactive or inconclusive. On the % scale 0 is the no-effect control and ±100 the full control effect.

SMILES	Six1-Eya2 inh	Eya2 inh	GALK inhibitor	rTrxR1 inhibitor	CtBP-E1A inh	TrxR1 substrate
COc1cccc(Nc2nc(-c3sc(N)nc3C)cs2)c1	?	-27%	-2%	-18%[57.1 µM]	-72*	5%[57.1 µM]
Cc1ccc(-c2csc(NC(=O)c3cccc(C)c3)c2C(=O)O)cc1	-27	nt	nt	-7%[57.1 µM]	1	1%[57.1 µM]
COc1cccc(/C=N/NC(=O)CNC(=O)COc2cccc(C)c2)c1O	-73*	4%	6%	21%	nt	3%
CC(=O)Oc1ccc(N2C(=O)C3C4C=CC(CO)(O4)C3C2=O)cc1 (stereo not given)	-13	-3%	2%	3.2µM*	0	9%[57.1 µM]
O=C(CCl)Nc1ccccc1Sc1ccc(Cl)cc1	3	8%	0%	8.9µM*	7	-9%
Cc1cc(C(c2nnnn2Cc2ccccc2)N2CCOCC2)c(C)n1-c1ccc2c(c1)OCO2 (stereo not given)	-15	-6%	2%	7.9µM*	11	7%
C(=C\c1ccnc2ccccc12)/c1ccc(N(Cc2ccccc2)Cc2ccccc2)cc1	nt	nt	nt	-2%	nt	-5%
CCOC(=O)c1sc2nc(C3CC3)cc(-c3ccc(OC)cc3)c2c1N	15	-14%	-1%	50µM*	10	150%
O=C(Nc1ccc(F)cc1)C(c1ccncc1)N1CCN(c2cccc(C(F)(F)F)n2)CC1 (stereo not given)	19	nt	nt	nt	0	nt
CCOc1ccc(CNS(=O)(=O)c2ccc3c(c2)CC(C)N3C(C)=O)cc1OC (stereo not given)	nt	nt	nt	1%	nt	-3%
Cc1ccc(/C=C/C(=O)Nc2cccc3ncccc23)o1	-4	-21%	1%	10µM*	-6	-4%
COc1ccc(-c2cc(C(F)(F)F)c3c(n2)sc2c(O)cc(=O)[nH]c23)c(OC)c1	?	11%	-2%	-21%	?	-10%
Cc1cc(C)n(-c2ccc(C(=O)Nc3ccc(C)c(S(=O)(=O)N4CCOCC4)c3)cc2)n1	-73*	-8%	-1%	-43%[0.0914 µM]	-76*	22%[0.0914 µM]
COc1ccc(CC(=O)Nc2nc3ccccc3[nH]2)cc1	3	11%	-2%	19%	8	7%
Cc1cc(C)cc(NC(=O)CN2C(=O)COc3ccc(S(=O)(=O)N4CCCC4)cc32)c1	-5	-3%	0%	12%	nt	-5%
Cn1cnc([N+](=O)[O-])c1Oc1cccc2ccccc12	-3	-1%	0%	8.9µM*	-4	-5%
Oc1ccccc1/C=N/Nc1nn[nH]n1	-91*	-6%	0%	?	nt	-6%
COC(=O)c1cn[nH]c1NC(=S)Nc1ccccc1C	-10	-8%	2%	0.79µM*	4	10%
Cc1ccc(C)c(Cn2c(=O)n(CC3CCC(C(=O)N4CCOCC4)CC3)c(=O)c3sccc32)c1 (stereo not given)	nt	nt	nt	18%[57.1 µM]	nt	5%[57.1 µM]
Cc1ccnc2c1ccc1c(C)ccnc12	-92*	?	nt	?	-92*	-1%
O=C(N/N=C/c1cc([N+](=O)[O-])ccc1O)C1CCCCC1	-74*	0%	1%	-25%	-73*	-21%
O=C(N/N=C\c1ccco1)c1cncc(Br)c1	nt	9%	nt	nt	nt	nt
Cc1c(OCc2ccc(C(=O)O)cc2)ccc2c(-c3ccccc3)cc(=O)oc12	-74*	7%	8%	0%	1	3%
CC1=C(C(=O)Nc2cccc(Cl)c2C)C2(CCCCCC2)OC1=O	nt	nt	nt	16%	nt	2%
O=C(NC1CCCCC1)c1c[nH]c2ccc(S(=O)(=O)Nc3ccccc3F)cc2c1=O	nt	nt	nt	5%	nt	-1%
SMILES	Six1-Eya2 inh	Eya2 inh	GALK inhibitor	rTrxR1 inhibitor	CtBP-E1A inh	TrxR1 substrate
CCC1CCCCN1CCCNC(=O)c1ccc2c(c1)N(Cc1cccc(C)c1)C(=O)c1ccccc1S2(=O)=O (stereo not given)	nt	nt	nt	33%	nt	8%
CCN(CC)c1ccc(NC(=O)C2CCN(S(=O)(=O)c3ccc4c(c3)oc(=O)n4C)CC2)c(C)c1	nt	nt	nt	40%	nt	1%
CNC(=O)c1c(C)[nH]c(=S)c(C#N)c1-c1ccco1	27	-6%	0%	13µM*	nt	1%
CC1C(=O)Nc2ccc(S(=O)(=O)NCc3ccc(N(C)C)cc3)cc2NC1=O (stereo not given)	nt	nt	nt	2%	nt	-4%
COc1ccc(-c2noc(CSc3nnc(Cc4ccccc4)n3-c3ccccc3)n2)cc1OC	nt	nt	nt	17%	nt	-4%
CCCn1c(CCC(=O)Nc2cc(OC)cc(OC)c2)nc2cccnc21	nt	nt	nt	-18%	nt	-2%
Fc1ccc(C2Nc3cccc4cccc(c34)N2)cc1	0	-11%	0%	25µM*	1	-2%
O=C(CNC(=O)c1ccco1)N/N=C/c1cc(Br)ccc1O	-97*	-1%	-1%	11%[57.1 µM]	-86*	1%[57.1 µM]
COc1ccc(N2CCN(Cc3cc(=O)oc4cc5c(cc34)CCCC5)CC2)cc1	-11	1%	0%	19%[57.1 µM]	-1	14%[57.1 µM]
CCN(CC)c1ccc2c(C)c(Cl)c(=O)oc2c1	79	-1%	-1%	-15%	20	46%
COc1cc(C=C2CN(C)C(=O)C2=O)ccc1O	-1	nt	nt	nt	0	nt
COc1cc(/C=N/NC(=O)c2sc(N)c(C#N)c2C)cc(Br)c1O	-67*	-18%	-3%	-4%	-77*	2%
CCCCNC(=O)Cn1ncc2c(C)n(Cc3cccc(Cl)c3)c(C)c2c1=O	nt	nt	nt	9%	nt	3%
Cc1ccccc1S(=O)(=O)Cc1ccc(C(=O)NCc2ccccc2Cl)o1	nt	nt	nt	10%	nt	3%
Cc1cc(C(=O)N/N=C/c2cc(Cl)cc([N+](=O)[O-])c2O)c2ccccc2n1	-89*	-6%	nt	?	-91*	-22%
CCOc1ccc(-c2nc3c(c(SCC(=O)N4CCCCC4)n2)Cc2cccc(OC)c2O3)cc1	nt	nt	nt	25%	nt	6%
CCn1c(C)nc2cc(C(=O)N/N=C/c3ccc(O)c(O)c3O)ccc21	-90*	4%	-1%	-6%[57.1 µM]	-93*	-18%
CCOc1cc(/C=C2\CN(C)C/C(=C\c3ccc(O)c(OCC)c3)C2=O)ccc1O	-7	4%	-8%	56µM*	0	-16%
CC(=O)Nc1ccc(NC2=C(Cl)C(=O)c3ccccc3C2=O)cc1	2	8%	-2%	0.56µM*	-6	0%[57.1 µM]
Cc1ccc(S(=O)(=O)Cc2ccc(C(=O)O)o2)cc1	-6	14%	1%	25µM*	31	0%
